Several values for one entry are separate records, joined by “and”; a condition that tells them apart may be missing. Equal values may be shown once. Hit rate of the full screen: of about 360,000 compounds, about 11,000 (3.1%) were called active. The sample as a whole holds a higher share of actives than the screen did. Unmarked numbers belong to inactive results. Rule as the data show it: active = activity change below about -30%; inactive = the rest.
% is scaled to controls: 0 for no effect and ±100 for the full control effect.

Sequence of D(1A) dopamine receptor (Homo sapiens) (P21728 whole entry, looked up): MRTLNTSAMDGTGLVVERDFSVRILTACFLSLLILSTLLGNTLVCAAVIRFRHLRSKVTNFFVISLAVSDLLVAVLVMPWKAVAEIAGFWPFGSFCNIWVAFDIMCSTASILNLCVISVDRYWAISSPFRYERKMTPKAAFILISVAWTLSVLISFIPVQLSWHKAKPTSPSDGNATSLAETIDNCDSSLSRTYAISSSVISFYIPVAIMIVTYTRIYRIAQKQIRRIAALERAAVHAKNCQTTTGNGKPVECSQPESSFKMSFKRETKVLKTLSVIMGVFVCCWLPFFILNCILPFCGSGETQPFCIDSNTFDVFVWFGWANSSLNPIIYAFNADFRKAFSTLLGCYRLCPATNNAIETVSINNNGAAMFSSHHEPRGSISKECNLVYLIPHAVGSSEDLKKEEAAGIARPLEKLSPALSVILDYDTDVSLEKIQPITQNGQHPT

In this assay the target is D(1A) dopamine receptor (Homo sapiens) (UniProt P21728). Kind of assay: Antagonist of Human D 1 Dopamine Receptor: qHTS. The note with it: HEK293 TREx D1 cells, calcium flux, dopamine EC80; at 10 µM; active compounds read low. Put shortly:
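Kinetic fluorescence of a calcium dye serves as the read-out. D1-expressing Hek293 Trex cells, induced overnight at 30 C, are exposed to compound for 180 s before an EC80 dopamine addition, then read 180 s further.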
On the technique in general: In qHTS, concentration-response curves come from the screen itself.
Consider `COc1ccc(CNC(=O)CC2Oc3ccc(C)cc3NC2=O)cc1` (stereo not drawn), for which the activity change, negative = inhibition was 14%.

As to `CCn1c(=O)c2cc(C(=O)NCCc3ccc(Cl)cc3)sc2c2ccccc21`, the activity change, negative = inhibition was 3.78%.

As for `CC(=O)NC1=NN(C(C)=O)C(C)(CCS(=O)(=O)c2ccc(Cl)c(Cl)c2)S1` (stereo not drawn), the activity change, negative = inhibition was -39.7% (active).

`Cc1ccc(NS(=O)(=O)c2ccc(-c3coc(C)n3)cc2)c(C)c1`: the activity change, negative = inhibition was -39.4% (active).

Take `COc1ccc(C)cc1NC(=O)COCc1cc(-c2cccs2)on1`: the activity change, negative = inhibition was 15%.

As for `O=C(NCCc1ccccc1)c1cnc2sc(N3CCCC3)nn2c1=O`, the activity change, negative = inhibition is 8.92%.

In the case of `CCOC(=O)c1cc2c(=O)n3ccccc3nc2n(Cc2ccco2)c1=NC(=O)c1ccc(F)cc1`, the activity change, negative = inhibition is -29.5%.

Turning to `CCN(Cc1ccncc1)C(=O)c1cccc(S(=O)(=O)N2CCOCC2)c1`, the activity change, negative = inhibition was -44.2% (active).

On to `COc1cc(OC)c(NC(=O)c2nc(-c3ccncc3)no2)cc1Cl`, for which the activity change, negative = inhibition is -32.7% (active).

For the molecule `COc1ccc(CCNc2nc3c(-c4cccc(F)c4)nnn3c3ccccc23)cc1OC`, the activity change, negative = inhibition is 1.83%.

For `CN(c1ccccc1)S(=O)(=O)c1cccc(NC(=O)Cc2ccc(Cl)cc2)c1`, the activity change, negative = inhibition is -23.4%.

As to `COc1ccc(OC)c(-c2csc(-c3c(N)c(C(=O)c4ccccc4)n4ccccc34)n2)c1`, the activity change, negative = inhibition was -9.07%.

With `CCOc1ccc(NC(=O)CCc2c(C)nn(-c3ccc(N4CCCC4)nn3)c2C)cc1`, the activity change, negative = inhibition was 4.71%.

With `COCCNC(=O)c1onc(CSc2cccc(C)c2)c1C(=O)O`, the activity change, negative = inhibition is 2.03%.

For `COc1ccc(C(=O)Nc2nonc2-c2ccc(OC)c(OC)c2)cc1Cl`, the activity change, negative = inhibition is 0.206%.

In the case of `O=C(COC(=O)c1cnc(Cl)c(Cl)c1)NCc1ccco1`, the activity change, negative = inhibition was -8.31%.

As to `S=c1[nH]nc(-c2ccco2)n1/N=C/c1ccc(Br)s1`, the activity change, negative = inhibition is -38.6% (active).

For the molecule `CCOc1cccc(SCc2noc(C(=O)NC(C)C)c2C(=O)O)c1`, the activity change, negative = inhibition was 3.21%.

With `O=C1CSc2ccc(S(=O)(=O)NCc3ccccc3)cc2N1`, the activity change, negative = inhibition was -44.7% (active).

As for `CCCCn1c(CNC(=O)C23CC4CC(CC(C4)C2)C3)nnc1SCC(=O)Nc1ccc(C)cc1`, the activity change, negative = inhibition is 1.21%.

On to `O=C(Nc1ccc2c(c1)OCO2)C1CC1(Cl)Cl` (stereo not drawn), for which the activity change, negative = inhibition is -9.18%.

As to `Brc1ccc(-c2csc(N/N=C/c3cccnc3)n2)cc1`, the activity change, negative = inhibition is -16.3%.

On to `COc1ccc(NC(=O)C(c2ccccc2)N2Cc3ccccc3C2=O)cc1` (stereo not drawn), for which the activity change, negative = inhibition is -6.94%.

Turning to `CCN(c1cccc(C)c1)S(=O)(=O)c1ccc(-c2coc(C)n2)cc1`, the activity change, negative = inhibition is -16.9%.

Take `CCc1ccccc1NC(=O)CSc1nnc(-c2ccncc2)o1`: the activity change, negative = inhibition is 7.4%.

For the molecule `CC(C)c1ccc2c(c1)c(SC(C)(C)C)c(CC(C)(C)C(=O)O)n2Cc1ccc(Cl)cc1`, the activity change, negative = inhibition is -36.5% (active) and -38.2% (active).

For `COc1cccc2[nH]c(C(=O)NCCc3ccccc3)cc12`, the activity change, negative = inhibition is -6.46%.

`CC(=O)N1CCCc2cc(S(=O)(=O)CCC(=O)N3CCN(c4ccccc4)CC3)ccc21`: the activity change, negative = inhibition was -0.97%.

For the molecule `Cc1ccc(C(=O)N2CCc3cc(CNC(=O)c4ccc(Br)cc4)ccc32)cc1`, the activity change, negative = inhibition was 3.02%.

In the case of `CCOc1cc(NC(=S)NCCCN(C)C)c(OCC)cc1NC(=O)C1CC1`, the activity change, negative = inhibition is -3.38%.

For `Cc1ccc(Cn2c(=O)n(CCCC(=O)NCc3ccccc3Cl)c(=O)c3ccccc32)cc1`, the activity change, negative = inhibition is 5.86%.

Take `Cc1ccc(CCNC(=O)c2ccc3c(c2)nc2n3CCC(C)C2)cc1` (stereo not drawn): the activity change, negative = inhibition is -13.4%.

As for `O=S(=O)(NCCc1ccc(F)cc1)c1cccc2cccnc12`, the activity change, negative = inhibition is -44.7% (active).

`Oc1c(Cl)cc(Cl)c(Cl)c1Cc1c(O)c(Cl)cc(Cl)c1Cl`: the activity change, negative = inhibition is -41.7% (active).

For the molecule `Cc1nc(NC2=NC(C(=O)Nc3ccc(Cl)cc3)CC(=O)N2)nc2ccccc12` (stereo not drawn), the activity change, negative = inhibition is -50.2% (active).

As to `Cc1ccccc1-c1nc(SCC(=O)N(C)c2ccccc2)c2c(=O)n(C)c(=O)n(C)c2n1`, the activity change, negative = inhibition is 8.47%.

On to `O=C(Nc1nnc(C2CC2)s1)c1ccccn1`, for which the activity change, negative = inhibition was -8.58%.

For the molecule `CCOc1ccc(-n2c(C)nc3c(cnn3-c3ccc(C)cc3)c2=O)cc1`, the activity change, negative = inhibition was 10.9%.

Consider `CCCCn1c(=N)c(S(=O)(=O)c2ccccc2)cc2c(=O)n3cccc(C)c3nc21`, for which the activity change, negative = inhibition was 1.3%.

For `Cc1ccc2nc(COc3cccc(NC(=O)c4ccccc4Cl)c3)cc(=O)n2c1`, the activity change, negative = inhibition is -6.97%.

As to `CCOc1ccc(NC(=O)c2cc3c(=O)n(Cc4cccs4)ccc3nc2C)cc1`, the activity change, negative = inhibition is 2.95%.

As for `CCc1cccc(NC(=O)CCNS(=O)(=O)c2cccc3nonc23)c1`, the activity change, negative = inhibition is 8.81% and 29.5%.

For `CCOC(=O)N1CCN(CC(=O)c2ccc3c(c2)CCN3)CC1`, the activity change, negative = inhibition is -32.2% (active).

With `COc1ccc(-c2nn(CC(=O)Nc3ccccc3F)c3c2cnc2ccc(F)cc23)cc1`, the activity change, negative = inhibition is -0.202%.

As to `CCCCCOC(=O)NCCOC(=O)Nc1ccc(C(=O)OCC)cc1`, the activity change, negative = inhibition was -34.7% (active).

Regarding `Cc1ccccc1C(=O)Nc1cc(C)c(O)c(-c2nc3ccccc3o2)c1`, the activity change, negative = inhibition was 5.18%.

Take `CCN(CCCNC(=O)c1cc2cc3cc(OC)ccc3nc2s1)c1ccccc1`: the activity change, negative = inhibition was -2.73%.

Turning to `CCc1ccc(CNC(=O)c2cc3cc4ccc(OC)cc4nc3o2)cc1`, the activity change, negative = inhibition was 2.97%.

As for `Cc1ccccc1CNC(=O)Cn1c(C)c2cnn(-c3ccccc3)c(=O)c2c1C`, the activity change, negative = inhibition is -7.63%.

As for `Cc1cccc(OCC(=O)N(Cc2ccc(C(C)C)cc2)Cc2ccco2)c1C`, the activity change, negative = inhibition is -14.7%.

Turning to `Cc1oc2ccc(O)c(CN3CCC(C)CC3)c2c1C(=O)Nc1ccccc1`, the activity change, negative = inhibition was 7.02%.

Turning to `O=S(=O)(Nc1cc(S(=O)(=O)N2CCOCC2)ccc1N1CCCC1)c1cccs1`, the activity change, negative = inhibition is -6.97%.

On to `O=C(CN1C(=O)COc2ccc(S(=O)(=O)N3CCCCCC3)cc21)N1CCN(c2cccc(C(F)(F)F)c2)CC1`, for which the activity change, negative = inhibition was -0.903%.

Consider `COc1cc(NC(=O)C2=CC(c3ccco3)=NS(=O)(=O)N2C)cc(OC)c1OC`, for which the activity change, negative = inhibition is -11.3% and -11.4%.

In the case of `Cc1cc2c(cc1S(=O)(=O)CCC(=O)Nc1ccc(OC(F)(F)F)cc1)OCC(=O)N2`, the activity change, negative = inhibition is -0.986%.

With `C#CCOCCOCCOCCNc1nc(N2CCN(C(=O)[C@H](CCC(=O)O)n3cc(C(N)CO)nn3)CC2)nc(N2CCN(C(=O)[C@H](Cc3ccc(O)cc3)n3cc(C(N)[C@H](C)CC)nn3)CC2)n1` (stereo partly drawn), the activity change, negative = inhibition is -34.5% (active).

For `Fc1ccc(-c2nn(-c3ccccc3Cl)c3c2cnc2ccccc23)cc1`, the activity change, negative = inhibition is 15%.

For the molecule `CCN(CC)S(=O)(=O)c1ccc(NC(=O)c2cnc(C)cn2)cc1`, the activity change, negative = inhibition was 5.26%.
